According to PubChem BioAssay AID1224904 (Broad Institute, 2016):
Hit rate of the full screen: of about 37,000 compounds, about 290 (0.78%) were called active. Another 10% or so got no clear call; they are omitted.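 The calls were made as follows: active = mean inhibition of at least 10% in the main channel, exceeding the control channel by a set limit; inconclusive = inhibition of 10% or more but channel gap under a set limit; inactive = mean inhibition below 10%.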 The sample as a whole holds a higher share of actives than the screen did.

Experiment: inhibitors of DUX4-driven ZSCAN4 reporter expression, primary screen, 293T cells, Gaussia and Italica luciferase (AID 1224904);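 as to activity change, negative = inhibition: 0% = median of neutral control wells and -100% = median of positive control wells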
Details: 293T-iDUX4 ZSCAN4-Gaussia luciferase reporter, 24 h, stronger effect = lower value, concentration not given here; for Gaussia minus Italica difference: measured here: selective DUX4 reporter inhibition
[1] = measured here: Italica tet-on control reporter

SMILES | activity change, negative = inhibition | activity change, negative = inhibition [1] | Gaussia minus Italica difference
COc1ccccc1CN1CC[C@@H]2[C@@H](CO)Nc3ccc(C#Cc4ccccc4)cc3[C@@H]21 | -0.512% (inactive) | 16% | -16.5%
O=C(C[C@@H]1CC[C@@H](NC(=O)Nc2ccc(F)cc2)[C@@H](CO)O1)NCCN1CCCC1 | 3.27% (inactive) | -1.07% | 4.34%
CCCNC(=O)N1[C@H](CO)[C@@H]2c3ccccc3N(C(=O)C3CCOCC3)C[C@@H]21 | -1.95% (inactive) | -0.682% | -1.27%
CCCNC(=O)Nc1ccc2c(c1)C(=O)N(C)[C@@H]1CC[C@@H](CC(=O)NC)O[C@H]1CO2 | 5.07% (inactive) | 8.03% | -2.97%
N#Cc1ccc(-c2ccc(C3[C@@H]4CN(S(=O)(=O)c5ccc(F)cc5)C[C@H]3N4)cc2)cc1 (stereo partly specified) | -15.8% (active) | 11.7% | -27.5%
CNC[C@H]1Oc2ncc(C#Cc3ccccc3F)cc2C(=O)N([C@H](C)CO)C[C@H]1C | -2.73% (inactive) | -1.01% | -1.72%
Cc1noc(C)c1NC(=O)N[C@@H]1C=C[C@H](CC(=O)N2CCCCC2)O[C@H]1CO | 5.84% (inactive) | 1.64% | 4.2%
CN(C)c1ccc2c(c1)[C@H]1C[C@H](CC(=O)O)O[C@H](CO)[C@H]1O2 | 1.12% (inactive) | 6.76% | -5.64%
COc1ccc(NC(=O)N2C[C@H](O)COC[C@@H]3O[C@@H](CC(=O)NCc4ccccc4OC)CC[C@H]32)cc1 | 2.52% (inactive) | 3.01% | -0.496%
O=C(C1CCC1)N1C[C@@H]2N[C@H](C1)C2c1ccc(-c2cncnc2)cc1 (stereo partly specified) | -25.8% (active) | -0.405% | -25.4%
C[C@@H]1CC=CC[C@H](c2ccc(F)cc2)NC(=O)[C@@H](Cc2ccccc2)N(C)C(=O)c2ccccc2O1 (mixture of isomers) | -2.82% (inactive) | -1.88% | -0.938%
CC=Cc1ccc2n(c1=O)C[C@@H]1[C@@H](CO)[C@H](C(=O)NCCC)[C@H]2N1C(=O)C1CC1 (mixture of isomers) | 3.79% (inactive) | 5.5% | -1.71%
CC(C)CC#Cc1ccc([C@@H]2[C@@H](CO)N3C(=O)CN(C(=O)c4cnccn4)C[C@@H]23)cc1 | -2.25% (inactive) | 4.38% | -6.63%
CC=Cc1ccc2n(c1=O)C[C@@H]1[C@@H](CO)[C@H](C(=O)NCCCN3CCOCC3)[C@H]2N1Cc1cocn1 (mixture of isomers) | -1.75% (inactive) | 4.32% | -6.07%
C[C@@H]1CN([C@H](C)CO)C(=O)c2c(c3ccccc3n2C)-c2ccccc2CO[C@@H]1CN(C)Cc1ccc(F)cc1 | -34.5% (active) | -8.76% | -25.8%
CCCC(=O)Nc1ccc2c(c1)C(=O)N(C)[C@@H]1CC[C@H](CC(=O)NCCN3CCCCC3)O[C@@H]1CO2 | -1.36% (inactive) | 5.24% | -6.6%
COc1ccccc1C#Cc1ccc([C@H]2[C@H](CO)N3CCCCN(C(=O)C4CCC4)C[C@@H]23)cc1 | -36.1% (active) | -8.62% | -27.4%

SMILES | activity change, negative = inhibition | activity change, negative = inhibition [1] | Gaussia minus Italica difference
CO[C@H]1CN(C)C(=O)c2ccc(NC(=O)c3cccc(F)c3)cc2OC[C@@H](C)N(C(C)=O)C[C@@H]1C | 1.79% (inactive) | 2.12% | -0.333%
COCC(=O)N(C[C@H]1N[C@H](CO)[C@H]1c1ccc(C2=CCCCC2)cc1)C(C)C | 2.12% (inactive) | 3.71% | -1.6%
C[C@@H](NC(=O)[C@@H]1[C@@H](CO)[C@@H]2Cn3c(ccc(C4=CCCCC4)c3=O)[C@@H]2N1C)c1ccccc1 | 3.54% (inactive) | 1.39% | 2.15%
C[C@@H]1CN([C@@H](C)CO)C(=O)c2c(c3ccccc3n2C)-c2ccccc2CO[C@H]1CN(C)S(=O)(=O)c1cccs1 | -5.46% (inactive) | -1.09% | -4.37%
COc1ccccc1C#Cc1cnc2c(c1)C(=O)N([C@@H](C)CO)C[C@@H](C)[C@H](CN(C)C(=O)CN(C)C)O2 | -1.64% (inactive) | -4.12% | 2.47%
O=C(NCC1CC1)[C@@H]1[C@@H](CO)[C@@H]2Cn3c(ccc(-c4ccncc4)c3=O)[C@@H]2N1Cc1cocn1 | -0.331% (inactive) | -1.44% | 1.11%
CN(C)C(=O)[C@@H]1[C@@H](CO)[C@@H]2Cn3c(cccc3=O)[C@H]1N2CC1CCCCC1 | -1.56% (inactive) | -4.57% | 3%
N#C[C@@H]1[C@@H](c2ccc(-c3ccccc3F)cc2)[C@@H](CO)N1C(=O)C1CC1 | -3.2% (inactive) | -0.917% | -2.29%
N#C[C@@H]1[C@@H](c2ccc(C#Cc3cccc(F)c3)cc2)[C@H](CO)N1C(=O)C1CCOCC1 | 1.6% (inactive) | 1.95% | -0.348%
O=C(C[C@@H]1CC[C@H]2[C@@H](COC[C@H](O)CN2C(=O)Nc2ccccc2)O1)NCCc1ccncc1 | -0.33% (inactive) | 7.03% | -7.36%
O=C(Cc1ccccc1)N1C[C@H]2[C@@H](c3ccccc31)[C@H](CO)N2C(=O)C1CCOCC1 | -0.397% (inactive) | -3.56% | 3.16%
O=C(NC[C@@H]1[C@@H](c2ccccc2)[C@H](CO)N1C(=O)Cc1cccnc1)C1CC1 | 3.18% (inactive) | 4.6% | -1.42%
CN1CCN(C(=O)C[C@@H]2CC[C@@H]3[C@H](COC[C@@H](O)CN3Cc3cccc(F)c3)O2)CC1 | 4.3% (inactive) | -1.22% | 5.51%
O=C(C[C@@H]1CC[C@@H]2[C@H](COC[C@H](O)CN2Cc2cccc(F)c2)O1)NCc1ccncc1 | 6.79% (inactive) | -2.25% | 9.04%
CN1C(=O)c2cc(NC(=O)c3cnccn3)ccc2OC[C@@H]2O[C@H](CC(=O)NC3CCC3)CC[C@@H]21 | 3.24% (inactive) | 0.171% | 3.07%
CC(C)NC(=O)N1C[C@@H]2[C@H](c3ccccc31)[C@H](CO)N2C(=O)C1CCCC1 | -2.38% (inactive) | -1.49% | -0.893%
